# Data: article PMC10726135, “HNF4α isoforms regulate the circadian balance between carbohydrate and lipid metabolism in the liver”
# In all, about 18,000 sequences were measured (“log2 normalized intensity”: median about 0.36, highest 2% from about 7.3 on). This excerpt belongs to a sample that is enriched for the highest values.
# Biological target: T1, HNF4alpha8 (COS-7 nuclear extract) (Homo sapiens, UniProt P41235-5 1-452)
# T1 sequence: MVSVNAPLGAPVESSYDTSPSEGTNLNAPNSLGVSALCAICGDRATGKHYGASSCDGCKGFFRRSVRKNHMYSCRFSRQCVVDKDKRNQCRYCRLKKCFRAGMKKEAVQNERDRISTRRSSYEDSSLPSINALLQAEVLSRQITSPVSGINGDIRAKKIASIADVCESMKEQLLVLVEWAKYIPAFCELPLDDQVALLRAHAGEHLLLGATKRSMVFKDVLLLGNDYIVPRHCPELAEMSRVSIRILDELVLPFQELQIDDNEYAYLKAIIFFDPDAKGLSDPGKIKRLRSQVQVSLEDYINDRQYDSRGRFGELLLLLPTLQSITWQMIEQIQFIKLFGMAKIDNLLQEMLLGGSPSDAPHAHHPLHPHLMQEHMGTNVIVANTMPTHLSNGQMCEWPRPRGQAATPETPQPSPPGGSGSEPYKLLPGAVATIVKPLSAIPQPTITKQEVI
# Experiment: protein-binding microarray; COS-7 nuclear extract on double-stranded Agilent 4x180k PBM; binding buffer, salt, pH and temperature not given in the material; high values mean tight binding
# Settings: chain copies: 2; label: 3' end of strand 1 on the slide; dsDNA, one strand shown
# Outline: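 Double-stranded oligonucleotides of ~60 nt, representing ~44,000 test sequences in quadruplicate, made up a custom Agilent SurePrint G3 4x180k array. Nuclear extracts from COS-7 cells transiently transfected by CaPO4 with a human HNF4α isoform expression vector were applied, and bound HNF4α was imaged at 2-µm resolution on an Agilent G2565CA scanner. Binding signal refers to the background-corrected, normalized gProcessedSignal output of Agilent software.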
row,Sequence,binding signal [log2 normalized intensity]
1,AGAGCAGGAATTCTGATCTTTGACCTCTCCGCCTAGGGAGATTAGAGTATCGGTCGA,8.08
2,CACAAAAAGGCTGTCACACTTGCCCTTTGCGCCTAGGGAGATTAGAGTATCGGTCGA,5.42
3,GTAGGGCAGAGGCCAGTTTGATCACAAGACGCCTAGGGAGATTAGAGTATCGGTCGA,-0.285
4,CAATGTGACTGGAGCAGAGCGATCAAAGGTGCCTAGGGAGATTAGAGTATCGGTCGA,1.37
5,TGGACTTTGAACCTCTCTTCTTTTTCGTCTGCCTAGGGAGATTAGAGTATCGGTCGA,7.42
6,AAAAAATGGGCAAAGGACAATAATGAATAAGCCTAGGGAGATTAGAGTATCGGTCGA,-0.651
7,GTTTTACAAACACAATGGAAGGCTGTATGTGCCTAGGGAGATTAGAGTATCGGTCGA,0.119
8,CTATGGAACATGGACTTTGAACCTCTCTTCGCCTAGGGAGATTAGAGTATCGGTCGA,9.09
9,GCTCCTGTTCCTTTGTTACACTGGCTGCCCGCCTAGGGAGATTAGAGTATCGGTCGA,2.08
10,CCCACAGAGGGGGTTTGTTTTTTGCCCTTTGCCTAGGGAGATTAGAGTATCGGTCGA,5.27
11,CCCCATATCCAGTCAATCCCGTGGACTTTGGCCTAGGGAGATTAGAGTATCGGTCGA,6.13
12,CCTGTCCAAAGGTCATCTGTCACTCTAGATGCCTAGGGAGATTAGAGTATCGGTCGA,6.02
13,TTCTCTGTGACCTTTGGAAGGTGGGGGAGGGCCTAGGGAGATTAGAGTATCGGTCGA,4.92
14,GGGCGTGTGTTAGACTTTGGACCTGGCCTGGCCTAGGGAGATTAGAGTATCGGTCGA,7.98
15,CACCTTTGGATCCAGCTCCTGATGTTTGGTGCCTAGGGAGATTAGAGTATCGGTCGA,2.43
16,CTTCTCCGCGGCGGGCCCTCGACCTTTGCCGCCTAGGGAGATTAGAGTATCGGTCGA,5.8
17,TAGGTTTGTGAGTCCAAAGGTCAGCCGGGGGCCTAGGGAGATTAGAGTATCGGTCGA,8.36
18,TCAGCCTTAACTCAAAAGGCCAAAGTCCAAGCCTAGGGAGATTAGAGTATCGGTCGA,9.11
19,CTTGGCACTTAGCACAAGTGACTATTCTGGGCCTAGGGAGATTAGAGTATCGGTCGA,0.0244
20,AACGGTTCAAAGGACAGACTTTGGACCTGGGCCTAGGGAGATTAGAGTATCGGTCGA,7.98
21,CAAGTTGGTTTACATTCTTAGAAGATAAAGGCCTAGGGAGATTAGAGTATCGGTCGA,0.323
22,CGGGTATGTGGGGCGTGTGTTAGACTTTGGGCCTAGGGAGATTAGAGTATCGGTCGA,4.91

row,Sequence,binding signal [log2 normalized intensity]
1,AAAAAGTCCCTGGTCCCATAGGAAAGTGAGGCCTAGGGAGATTAGAGTATCGGTCGA,-0.813
2,GCGCATCGGGCGCCAGCGCCCCCGTGTGGCGCCTAGGGAGATTAGAGTATCGGTCGA,1.2
3,GGAGAGAGTTTGGCCCCAGTTCCCATGGACGCCTAGGGAGATTAGAGTATCGGTCGA,1.45
4,TTCCCCTCCCTTCCACCTTTGCCCTCCAAAGCCTAGGGAGATTAGAGTATCGGTCGA,6.42
5,TTTGGACCTGGCCTGCGGGGTCAGGCCGTGGCCTAGGGAGATTAGAGTATCGGTCGA,2.71
6,GGTGACCCCTCAGTTTTTCTCTTTTGACCTGCCTAGGGAGATTAGAGTATCGGTCGA,4.77
7,ACACCAGGCCCTCGGCATCATGCCCTTTGGGCCTAGGGAGATTAGAGTATCGGTCGA,4.63
8,GAGAGAAAAAATCAGAGAGCAAAGGTGATCGCCTAGGGAGATTAGAGTATCGGTCGA,2.63
9,CCCGCCTTTGACACAGGCGACCTTCGCTCGGCCTAGGGAGATTAGAGTATCGGTCGA,6.06
10,CCACCCTATTGATGCAAGGACAATGTCTAGGCCTAGGGAGATTAGAGTATCGGTCGA,1.38
11,CCAATTATTGCGAGTTTAGGAGGGTTCCTGGCCTAGGGAGATTAGAGTATCGGTCGA,-0.0269
12,CACAGCTCGACCTTTGACCTTCGGCTTCCCGCCTAGGGAGATTAGAGTATCGGTCGA,9.06
13,CAGGTATTTGCTCTGTGATAGCCTTTTACCGCCTAGGGAGATTAGAGTATCGGTCGA,1.5
14,TTTATGACCTTTGACTGCAGAAGATAAGAAGCCTAGGGAGATTAGAGTATCGGTCGA,4.5
15,GGACTTGATCCATTCTACCCCTGTGGTTGAGCCTAGGGAGATTAGAGTATCGGTCGA,2.5
16,TTTAAAAACTTATCTTGTGACCTTTGACTCGCCTAGGGAGATTAGAGTATCGGTCGA,8.96
17,GAGGAAAACCAGCTCAGTGGAAATTGTCCTGCCTAGGGAGATTAGAGTATCGGTCGA,0.989
18,AATTCTCATGGAGGACTTTGGCCTTTTGTGGCCTAGGGAGATTAGAGTATCGGTCGA,6.71
19,ATATCTGCCTCAGTAGTAGTGAAAAATGAAGCCTAGGGAGATTAGAGTATCGGTCGA,0.637
20,CTAGTTCATTAAACATGTTTACTCTGGTCCGCCTAGGGAGATTAGAGTATCGGTCGA,1.59
21,AGTCTTGAGTCCCAAAGTCCAAAGGCAGTCGCCTAGGGAGATTAGAGTATCGGTCGA,3.61
